Bioassay records from PubChem.
Compounds with a hit are over-represented: about 0.4% of the library has one in this group of screens.
EPAC1 antagonist: blocks human EPAC1 exchange factor; AID 720709; Potency, µM (doses to about 115 µM), for the others: at the highest dose activity change, negative = inhibition, most hits filed as inhibitors; O95398; actives 0.14% (n = 360,000); EPAC1 GEF assay, Rap1b-BODIPY-GDP exchange fluorescence;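 note: plate controls were vehicle for no effect and positive control for full effect; nearly all actives have a fitted effect of over 50% in size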
RGS4 inhibitor: inhibitors of human regulator of G protein signaling 4 | actives 0.039% (n = 390,000) | Transcreener GDP fluorescence polarization, RGS4-accelerated GTP hydrolysis | P49798 | Potency, µM (titrated, usually from 114 µM), without a hit: top-dose activity change, negative = inhibition, hits mostly inhibitors; note: % is set by controls: 0 for no effect and ±100 for the full control effect; nearly all actives have a fitted effect of over 75% in size
Target sequence (P49798 whole entry, looked up): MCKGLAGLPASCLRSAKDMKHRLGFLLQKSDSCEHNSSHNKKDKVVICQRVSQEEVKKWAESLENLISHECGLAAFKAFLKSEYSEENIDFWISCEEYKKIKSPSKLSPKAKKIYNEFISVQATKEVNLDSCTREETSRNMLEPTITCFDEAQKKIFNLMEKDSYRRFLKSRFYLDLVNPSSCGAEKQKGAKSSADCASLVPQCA
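MLSMR compounds (23 nl, pin-transferred) preincubated 10 min at room temperature with a 500nM (2x) first reagent, then RGS4 at 900nM (2x) plus Transcreener GDP mix added; fluorescence polarization (620/688 nm) read before and after 90 min at 30 °C.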
ERG Ets-DNA blk: inhibitors of human ERG Ets domain-DNA interaction | AID 624246 | fluorescence polarization, His-ERG Ets domain / labelled DNA | actives 0.028% (n = 370,000) | Potency, µM (doses to about 76.9 µM), for the others: top-dose FP activity, negative = inhibition, usual class: inhibitors; active = well fitted inhibition curve with a large enough effect in the polarisation, with a control signal flat; inconclusive = small, poorly fitted or top-dose-only effect, or effect the other way, or a change in a side signal; inactive = no such curve, though single readings can be large or run the other way; the % refers to the polarisation;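 note: polarization taken with two DNA probes labelled with fluorescein and Texas red; % of control where 0% means no effect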
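His-tagged ERG Ets domain (1 uM in the protein solution; 300mM KCl, 50mM Tris-HCl, 1mM EDTA, 1mM DTT, pH 7.5) received compound, then a probe mix of 5 nM fluorescein-DNA and 100nM Texas-615-DNA. Fluorescence polarization was read for both dyes.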
EPAC1 agonist: activates human EPAC1 exchange factor. O95398. EPAC1 agonist qHTS, biochemical assay; response scale: 100% = response to 6.5 mM cAMP. Potency, µM (top dose mostly 154 µM), for inactives: at the highest dose activation, most hits filed as activators. actives 0.073% (n = 360,000). AID 720707; note: nearly all actives have a fitted effect of over 60% in size
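EPAC1 100 nM, Rap1B–BODIPY-GDP 250 nM, unlabeled GDP 50 uM; compound titration; 5 min RT; kinetic read ex480/em540 at 5-min intervals ×30 min; data normalized to 6.5 mM cAMP agonist control.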
EPAC2 ag: agonists of human EPAC2 (RAPGEF4); EPAC2 activation, biochemical qHTS; response scale: 100% = 6.5 mM cAMP response; Potency, µM (highest dose often 154 µM), without a hit: at the highest dose activation, most hits filed as activators; actives 0.079% (n = 360,000); note: nearly all actives have a fitted effect of over 50% in size
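qHTS, titration series. 100 nM EPAC2 / 250 nM Rap1B-BODIPY-GDP / 50 uM GDP; RT; ex 480/em 540 nm, 5-min reads to 30 min. Norm. to 6.5 mM cAMP = activation.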
EPAC2 antag: blocks human EPAC2 exchange factor. Q8WZA2. EPAC2 GEF exchange of Rap1B-BODIPY-GDP, fluorescence. Potency, µM (top dose mostly 114 µM), for the others: top-dose activity, negative = inhibition, usual class: inhibitors. actives 0.18% (n = 360,000). AID 720708; note: % is set by controls: 0 for no effect and ±100 for the full control effect; nearly all actives have a fitted effect of over 45% in size
* marks the source's active call; other numbers are inactive results; ? = inconclusive; · = not tested or not shown; ! = a repeat was not active; [ ] = another dose, or the depositor's remark. Unless noted, calls come from the whole dose curve; as a rule, active = well fitted curve in the direction sought with a large enough effect; inconclusive = small, poorly fitted or top-dose-only effect, or another doubt; inactive = no such curve, though single readings can be large; an effect the other way counts as inactive or inconclusive. Potency is the fitted concentration of half-maximal effect.

SMILES	EPAC1 antagonist	RGS4 inhibitor	ERG Ets-DNA blk	EPAC1 agonist	EPAC2 ag	EPAC2 antag
N#C/C(=C\c1ccc(Sc2ccc(Cl)cc2)o1)c1nc2ccccc2[nH]1	7.0%	-11.5%	-2.6%	8.1%	100µM*	36.1%
CCOc1cc(/C=C2\SC(=Nc3ccc(CC)cc3)NC2=O)ccc1OCC(=O)O	35.5µM*	8.2%	1.1%	?	2.0%	3.2%
O=C(N/N=C/c1cc(Br)c(O)c(Br)c1)c1cc2c(ccc3ccccc32)o1	28.2µM*	?	12.1%	-4.1%	7.7%	-14.5%
CCOC(=O)c1c(NC(=O)/C=C/C(=O)O)sc(C)c1-c1ccc(C(C)(C)C)cc1	56.2µM*	?	2.8%	-11.6%	-17.8%	?
O=C(Cc1ccc(Cl)cc1)Nc1ccc(S(=O)(=O)Nc2ncccn2)cc1	-4.9%	7.5%	-7.8%	-2.6%	4.1%	-11.5%
CCOc1ccc(C(c2c(O)cc(C)n(Cc3ccco3)c2=O)N2CCN(c3ccccc3)CC2)cc1 (stereo not given)	·	?	0.0%	·	·	·
O=C1C2C=CC=CC2=NC(=S)N1CCN1CCC(=C(c2ccc(F)cc2)c2ccc(F)cc2)CC1 (stereo not given)	·	16.2%[56.9 µM]	·	·	·	·
CCCCC(CC)C(=O)Nc1ccc(Nc2ccccc2)cc1 (stereo not given)	39.8%	-7.2%	-4.8%	63.1µM*	-12.9%	-18.7%
N[C@]1(C(=O)O)CCc2cc(P(=O)(O)O)ccc21	·	212.2%[56.9 µM]	·	·	·	·
COc1ccc(N2CCN(C(c3ccc(C)cc3)c3nnnn3C(C)(C)C)CC2)cc1 (stereo not given)	·	-16.9%	·	·	·	·
COc1cc(CN2C(=O)C(C)ON=C2c2ccccc2F)cc(OC)c1 (stereo not given)	-2.7%	·	·	-5.2%	2.7%	31.6µM*
CCCCCCCCCCCCN1[C@@H](CC(=O)O)c2cc(F)ccc2S1(=O)=O	79.4µM*	-23.1%	6.7%	-40.3%	-22.4%	?
CCCCCCCCN1C(=O)[C@H](CC(=O)NCc2ccc(OC)c(OC)c2)C[C@@]2(C(=O)OCC)CCC=C12	-22.4%	·	·	-24.7%	-13.6%	?
N#C/C(=C\c1ccc(O)c(O)c1)C(=O)NCCc1ccccc1	5.9%	18.9µM*!	0.0%	-22.6%	1.2%	21.4%
COc1cc(-c2ccc(Nc3ccccc3C(=O)O)c(OC)c2)ccc1Nc1ccccc1C(=O)O	79.4µM*	-52.7%	?	-8.7%	-3.9%	-7.9%
N#C/C(=C\c1ccccn1)c1nc2ccccc2s1	?	-35.1%	38.9%	-42.0%	-106.7%	25.1µM*
N#C/C(=C\c1ccc(Sc2nc3ccccc3[nH]2)o1)c1ccccc1	-7.0%	?	-4.7%	20.9%	7.1%	0.7%
O=S(=O)(O)c1cc(O)c(N=Nc2ccc(O)cc2O)c2ccccc12	79.4µM*	-47.1%	43.6%	-8.1%	11.7%	44.7µM*
COc1ccc(S(=O)(=O)N2CCN(c3nc(-c4cccs4)nc4ccccc34)CC2)cc1	·	7.4%	·	·	·	·
O=[N+]([O-])c1ccc(Sc2cccc[n+]2[O-])c2nonc12	35.5µM*	-116.8%	-6.4%	-20.3%	-9.6%	56.2µM*
COc1ccc(N=Nc2nc3ccc(Br)cc3n2C)cc1	163.4%	-17.8%	-2.1%	112µM*	24.3%	14.4%
COc1ccc(/C=C2/SC(=O)N(NS(=O)(=O)c3ccccc3)C2=S)cc1OC	-11.8%	-12.7%	5.8%	0.7%	7.0%	-7.6%
CCOc1cc(/C=C(\C#N)C(=O)Nc2cccc(C(=O)O)c2)cc(Br)c1OC(=O)c1ccc(OC)cc1	?	?	0.4%	9.3%	-2.0%	50.1µM*
C1=C(c2ccc(-c3ccccc3)cc2)Nc2ncnn2C1c1ccco1 (stereo not given)	11.1%	?	5.2%	89.1µM*	100µM*	116.0%
CN1/C(=C/C=C/c2n(C)c3cc([N+](=O)[O-])c([N+](=O)[O-])cc3[n+]2C)C(C)(C)c2ccccc21	?	·	·	-21.1%	-8.6%	?
